# Results filed as inconclusive are left out. The source made the active and inactive calls. Rule for the calls: active = hit-call score of the fitted dose curve at least 0.9, where 1 is the maximum; inconclusive = response in the unintended direction; inactive = score below 0.9.
# Read-out: Glyceraldehyde-3-phosphate dehydrogenase (Homo sapiens) (UniProt P04406)
# Assay: CLD_GAPDH_48hr: CellzDirect (CLD) Gene Expression Assay for Baseline Control (Glyceraldehyde 3-phosphate dehydrogenase) at 48 hours (AID 2283706);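 note: active means higher GAPDH mRNA than DMSO vehicle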
# Outline: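 Primary human hepatocytes dosed daily for two days with fresh chemical at multiple concentrations, 0.2% DMSO vehicle; GAPDH mRNA measured at 48 h by quantitative nuclease protection assay with chemiluminescence, fitted upward relative to DMSO as background control.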
# Glyceraldehyde-3-phosphate dehydrogenase (Homo sapiens), sequence (P04406 whole entry, looked up): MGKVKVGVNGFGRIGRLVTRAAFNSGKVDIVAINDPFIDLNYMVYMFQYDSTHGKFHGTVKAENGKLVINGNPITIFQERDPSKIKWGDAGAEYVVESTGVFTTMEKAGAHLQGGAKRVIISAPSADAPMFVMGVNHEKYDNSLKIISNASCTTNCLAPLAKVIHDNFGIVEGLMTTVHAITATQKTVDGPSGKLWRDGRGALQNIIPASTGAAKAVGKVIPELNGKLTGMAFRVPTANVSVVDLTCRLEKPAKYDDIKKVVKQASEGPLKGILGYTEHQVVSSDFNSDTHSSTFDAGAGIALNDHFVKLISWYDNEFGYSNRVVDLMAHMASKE
row,SMILES,outcome
1,S=C1NCCN1,inactive
2,CCOP(=O)(OCC)Oc1cc(C)nc(C(C)C)n1,inactive
3,CC(C)N(C(=O)SCC(Cl)=C(Cl)Cl)C(C)C,inactive
4,CSC1=N[C@@](C)(c2ccccc2)C(=O)N1Nc1ccccc1,inactive
5,CCc1cnc(C2=NC(C)(C(C)C)C(=O)N2)c(C(=O)O)c1 (stereo not drawn),inactive
6,CC[C@H](C)[C@H]1O[C@]2(C=C[C@@H]1C)C[C@@H]1C[C@@H](C/C=C(\C)[C@@H](O[C@H]3C[C@H](OC)[C@@H](O[C@H]4C[C@H](OC)[C@@H](NC)[C@H](C)O4)[C@H](C)O3)[C@@H](C)/C=C/C=C3\CO[C@@H]4[C@H](O)C(C)=C[C@@H](C(=O)O1)[C@]34O)O2,inactive
7,COc1cc(OC)nc(Sc2cccc(Cl)c2C(=O)O)n1,inactive
8,CNC(=O)ON=C(SC)C(=O)N(C)C,inactive
9,CC(=NC#N)N(C)Cc1ccc(Cl)nc1,inactive
10,CCCCOC(=O)c1ccccc1C(=O)O,inactive
11,CN(C)NC(=O)CCC(=O)O,inactive
12,CSc1nnc(C(C)(C)C)c(=O)n1N,inactive
13,N#CSCSC#N,inactive
14,CCCOCC(=Nc1ccc(Cl)cc1C(F)(F)F)n1ccnc1,inactive
15,CC1=NNC(=O)N(/N=C/c2cccnc2)C1,inactive
16,CNC(=O)ON=C(C)SC,inactive
17,C[N+]1(C)CCCCC1,inactive
18,Nc1nc(N)nc(NC2CC2)n1,inactive
19,CCCSP(=O)(OCC)SCCC,inactive
20,COP(=O)(NC(C)=O)SC (stereo not drawn),inactive
21,CN(C)[C@@H]1C(=O)C(C(N)=O)=C(O)[C@@]2(O)C(=O)C3=C(O)c4c(O)cccc4[C@@](C)(O)[C@H]3[C@H](O)[C@@H]12,inactive
22,O=c1ccc(=O)[nH][nH]1,inactive
23,CCCOc1nn(C(=O)NS(=O)(=O)c2ccccc2C(=O)OC)c(=O)n1C,inactive
24,CC(C)=CC1C(C(=O)OCN2C(=O)C3=C(CCCC3)C2=O)C1(C)C (stereo not drawn),inactive

# Read-out: organic anion transporter (SLCO1B1), SLCO1B1 (gene 10599)
# Assay: CLD_SLCO1B1_48hr: CellzDirect (CLD) Gene Expression Assay for organic anion transporter (SLCO1B1) at 48 hours (AID 2283707)
# Outline: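 Primary human hepatocytes from two donor preparations dosed daily for two days with multiple concentrations, 0.2% DMSO vehicle. SLCO1B1 mRNA at 48 h by quantitative nuclease protection assay, chemiluminescence; gain-of-signal fitted versus DMSO.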
row,SMILES,outcome
1,S=C1NCCN1,inactive
2,CCOP(=O)(OCC)Oc1cc(C)nc(C(C)C)n1,inactive
3,CC(COc1ccc(Oc2ccccc2)cc1)Oc1ccccn1 (stereo not drawn),inactive
4,CCc1cnc(C2=NC(C)(C(C)C)C(=O)N2)c(C(=O)O)c1 (stereo not drawn),inactive
5,CC[C@H](C)[C@H]1O[C@]2(C=C[C@@H]1C)C[C@@H]1C[C@@H](C/C=C(\C)[C@@H](O[C@H]3C[C@H](OC)[C@@H](O[C@H]4C[C@H](OC)[C@@H](NC)[C@H](C)O4)[C@H](C)O3)[C@@H](C)/C=C/C=C3\CO[C@@H]4[C@H](O)C(C)=C[C@@H](C(=O)O1)[C@]34O)O2,inactive
6,COc1cc(OC)nc(Sc2cccc(Cl)c2C(=O)O)n1,inactive
7,CC(Oc1cccc(Cl)c1)C(=O)O (stereo not drawn),inactive
8,CC(=NC#N)N(C)Cc1ccc(Cl)nc1,inactive
9,CCCCOC(=O)c1ccccc1C(=O)O,inactive
10,CN(C)NC(=O)CCC(=O)O,inactive
11,C#CCC1=C(C)C(OC(=O)C2C(C=C(C)C)C2(C)C)CC1=O (stereo not drawn),inactive
12,O=C(O)c1cc(Oc2ccc(C(F)(F)F)cc2Cl)ccc1[N+](=O)[O-],inactive
13,CCc1cccc(CC)c1N(COC)C(=O)CCl,inactive
14,C[N+]1(C)CCCCC1,inactive
15,CCCSP(=O)(OCC)SCCC,inactive
16,COP(=O)(NC(C)=O)SC (stereo not drawn),inactive
17,CN(C)[C@@H]1C(=O)C(C(N)=O)=C(O)[C@@]2(O)C(=O)C3=C(O)c4c(O)cccc4[C@@](C)(O)[C@H]3[C@H](O)[C@@H]12,inactive
18,O=c1ccc(=O)[nH][nH]1,inactive
19,CCCOc1nn(C(=O)NS(=O)(=O)c2ccccc2C(=O)OC)c(=O)n1C,inactive

# From PubChem BioAssay (EPA / NIEHS)
